Measurements reported in PubChem BioAssay (NCI).
About 79,000 compounds went through this panel and 15% of them were active in at least one assay; those are over-represented in the sample as a whole. Unmarked numbers belong to inactive results. Active and inactive are the calls of the source. Cut-off read from the data, not from the text of the source: active = growth inhibition above about 70%; inactive = the rest.

assay: NCI Yeast Anticancer Drug Screen. Data for the cln2 rad14 strain (AID 165);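 note: 0% = growth equal to vehicle treated cultures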; settings: S. cerevisiae cln2 rad14 strain, at 50.0 µM, hits give high values
Procedure, shortened: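 Test compounds were added to cln2 rad14 yeast cultures; inhibition of growth was then determined by comparison with vehicle treatment.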

SMILES	growth inhibition
S=C(S)NN1CCOCC1	87.5% (active)
COc1cc2c3c(cccc3c1)C(=O)N(CCN(C)C)C2=O	-5.5%
COC(=O)C1=C(C)NC(C)=C(C(=O)OCCCN2CCC(c3ccccc3)(c3ccccc3)CC2)C1c1cccc([N+](=O)[O-])c1 (stereo not given)	94.2% (active)
c1ccc2c(c1)Oc1cccc3cccc-2c13	25.4%
CN(C)CCOc1ccc2c(c1)C/C(=C/c1ncc([N+](=O)[O-])n1C)C2=O	77.9% (active)
Cc1ccc(CCC2=CCCc3c2ccc2ccccc32)cc1	16.8%
CNC(=O)OCc1c(COC(=O)NC)c(-c2ccc(Cl)c(Cl)c2)n2c1CCC2	86.9% (active)
Clc1ccccc1C1OC1c1ccccc1Cl (stereo not given)	13.6%
O=[N+]([O-])c1cc(CCl)ccc1CCl	98.3% (active)
O=C1C=CC(=O)c2c(O)c(Nc3ccc(OC(F)(F)F)cc3)c(Cl)c(O)c21	37.9%
S=c1[nH]nc(Nc2ccc(Cl)cc2)s1	90.5% (active)
Cn1ccnc1Oc1ccc(Cl)cc1	-55.4%
BrCc1cccc2ccc3cccc(CBr)c3c12	-24%
O=C1c2ccccc2-c2nc3ccccc3nc21	3.35%
CCCCCCCCCCCCCCCCCCNC	8.1%
Oc1ccc(NCn2c(=S)sc3ccccc32)cc1	40%
O=C1C2CC[C@@H]3C(=O)C(Cl)(Cl)[C@@H]3CCC2C1(Cl)Cl (stereo not given in full)	78.8% (active)
CC[n+]1ccc2c(C)c3[nH]c4ccc(O)cc4c3c(C)c2c1	9.35%
Cc1ccc(-n2cc(-c3ccc(Cl)cc3)c(C#N)c2N)cc1	43.6%
CC(=O)[O][Bi]([c]1ccccc1)[c]1ccccc1	84.7% (active)

SMILES	growth inhibition
CC1=C(SCCO)C(=O)c2ccccc2C1=O	67.2%
C/C(=N\O)C1CC2C=C(C#N)C1N(Cc1ccccc1)C2 (stereo not given)	11.3%
CC(Br)C(=O)c1ccc2cc(Br)c3ccccc3c2c1 (stereo not given)	26.5%
Nc1nc(-c2cccnc2)cc(-c2cc(-c3cccnc3)nc(N)n2)n1	9.95%
CC(C)=CC(=O)O[C@@H]1CC(C)(C)CC2C3=CCC4[C@]56CC[C@](O)(OC5)C(C)(C)C6CC[C@@]4(C)C3(C)CC[C@]21C(=O)O (stereo not given in full)	79.3% (active)
CCC(C)COC(=O)c1ccc(N=Cc2ccc(C=Nc3ccc(C(=O)OCC(C)CC)cc3)cc2)cc1 (stereo not given)	41%
Oc1cccc2c(Cl)ccnc12	91.8% (active)
O=C(O)c1cccc(-c2c3ccc(=O)cc-3oc3cc(O)ccc23)c1	51%
CN(CCc1ccccn1)c1ccc2c(c1)Cc1ccccc1-2	-2.25%
Cc1cc(S(=O)(=O)/N=C(/NN)NNc2cccc(C(F)(F)F)n2)c(S)cc1Cl	41.5%
O=C1C2C(C(=O)N1c1ccc(OCc3ccccc3)cc1)C1c3ccccc3C2C2CCCCN21 (stereo not given)	4.85%
Nc1ccccc1CC(O)C(=O)O (stereo not given)	13.6%
O=C(O)C1CCCCC1c1c2ccc(=O)c(O)c-2oc2c(O)c(O)ccc12 (stereo not given)	56.2%
Cc1ccc2ccc(O)cc2c1	82% (active)
O=C1C(=O)c2ccccc2C=C1[N+](=O)[O-]	16.8%
COC(=O)c1ccc(NCC2=CC(=O)C=CC2=O)cc1O	89.9% (active)
C(CCSC1=NCCN1)CSC1=NCCN1 (tested in a mixture with another compound)	97.6% (active)
N#Cc1c(N)[nH]c2ccc(Sc3ccccc3)cc12	-0.8%
CCNc1nnc(CSc2nc(-c3ccccc3)c(-c3ccccc3)[nH]2)s1	75% (active)
CC[C@@]1(O)C(=O)OCc2c1cc1n(c2=O)Cc2cc3c(N)cccc3nc2-1	-8.35%

assay: NCI Yeast Anticancer Drug Screen. Data for the bub3 strain (AID 167); settings: S. cerevisiae bub3 mutant strain, at 1.2 µM, hits give high values
Procedure, shortened: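 Screening used yeast with an engineered genetic alteration affecting cell cycle control. Compound-exposed cultures were compared with vehicle cultures, and reduced growth was taken as inhibition.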

SMILES	growth inhibition [%]
S=C(S)NN1CCOCC1	69
COc1cc2c3c(cccc3c1)C(=O)N(CCN(C)C)C2=O	-13
COC(=O)C1=C(C)NC(C)=C(C(=O)OCCCN2CCC(c3ccccc3)(c3ccccc3)CC2)C1c1cccc([N+](=O)[O-])c1 (stereo not given)	11
c1ccc2c(c1)Oc1cccc3cccc-2c13	6
CN(C)CCOc1ccc2c(c1)C/C(=C/c1ncc([N+](=O)[O-])n1C)C2=O	3
Cc1ccc(CCC2=CCCc3c2ccc2ccccc32)cc1	-4
CNC(=O)OCc1c(COC(=O)NC)c(-c2ccc(Cl)c(Cl)c2)n2c1CCC2	-58
Clc1ccccc1C1OC1c1ccccc1Cl (stereo not given)	-56
O=[N+]([O-])c1cc(CCl)ccc1CCl	-18
O=C1C=CC(=O)c2c(O)c(Nc3ccc(OC(F)(F)F)cc3)c(Cl)c(O)c21	-17
S=c1[nH]nc(Nc2ccc(Cl)cc2)s1	-3
Cn1ccnc1Oc1ccc(Cl)cc1	-6
BrCc1cccc2ccc3cccc(CBr)c3c12	-12
O=C1c2ccccc2-c2nc3ccccc3nc21	-19
CCCCCCCCCCCCCCCCCCNC	12
Oc1ccc(NCn2c(=S)sc3ccccc32)cc1	14
O=C1C2CC[C@@H]3C(=O)C(Cl)(Cl)[C@@H]3CCC2C1(Cl)Cl (stereo not given in full)	1
CC[n+]1ccc2c(C)c3[nH]c4ccc(O)cc4c3c(C)c2c1	-19
Cc1ccc(-n2cc(-c3ccc(Cl)cc3)c(C#N)c2N)cc1	-6
CC(=O)[O][Bi]([c]1ccccc1)[c]1ccccc1	15

SMILES	growth inhibition [%]
CC1=C(SCCO)C(=O)c2ccccc2C1=O	-4
C/C(=N\O)C1CC2C=C(C#N)C1N(Cc1ccccc1)C2 (stereo not given)	-4
CC(Br)C(=O)c1ccc2cc(Br)c3ccccc3c2c1 (stereo not given)	-7
Nc1nc(-c2cccnc2)cc(-c2cc(-c3cccnc3)nc(N)n2)n1	0
CC(C)=CC(=O)O[C@@H]1CC(C)(C)CC2C3=CCC4[C@]56CC[C@](O)(OC5)C(C)(C)C6CC[C@@]4(C)C3(C)CC[C@]21C(=O)O (stereo not given in full)	-18
CCC(C)COC(=O)c1ccc(N=Cc2ccc(C=Nc3ccc(C(=O)OCC(C)CC)cc3)cc2)cc1 (stereo not given)	7
Oc1cccc2c(Cl)ccnc12	32
O=C(O)c1cccc(-c2c3ccc(=O)cc-3oc3cc(O)ccc23)c1	10
CN(CCc1ccccn1)c1ccc2c(c1)Cc1ccccc1-2	0
Cc1cc(S(=O)(=O)/N=C(/NN)NNc2cccc(C(F)(F)F)n2)c(S)cc1Cl	4
O=C1C2C(C(=O)N1c1ccc(OCc3ccccc3)cc1)C1c3ccccc3C2C2CCCCN21 (stereo not given)	-4
Nc1ccccc1CC(O)C(=O)O (stereo not given)	5
O=C(O)C1CCCCC1c1c2ccc(=O)c(O)c-2oc2c(O)c(O)ccc12 (stereo not given)	0
Cc1ccc2ccc(O)cc2c1	4
O=C1C(=O)c2ccccc2C=C1[N+](=O)[O-]	0
COC(=O)c1ccc(NCC2=CC(=O)C=CC2=O)cc1O	-3
C(CCSC1=NCCN1)CSC1=NCCN1 (tested in a mixture with another compound)	-8
N#Cc1c(N)[nH]c2ccc(Sc3ccccc3)cc12	-5
CCNc1nnc(CSc2nc(-c3ccccc3)c(-c3ccccc3)[nH]2)s1	-10
CC[C@@]1(O)C(=O)OCc2c1cc1n(c2=O)Cc2cc3c(N)cccc3nc2-1	-28
